Measurements reported in PubChem BioAssay.
Calls of active or inactive are those of the source. Unless noted, no stated cut-off is given here; in the data, active means response above about 15%; inactive means the rest.

How the values were obtained:
[1] = reduced mouse 2C T cell binding to pMHC/ICAM-1 vesicles – MLPCN validation set, flow cytometry, LFA-1/ICAM-1 modulator project, pilot screen (AID 2523;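 active means response below a set limit, under 55% cells CD8-positive and vesicle-bound, and CD8 cells' 90th-percentile brightness under 279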;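 on vesicle binding response: mean PE anti-B7-1 fluorescence of CD8+ cells relative to row control; 100% = QL9-loaded vesicles with DMSO vehicle in the same plate row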); conditions: 2C mouse CD8+ T cells, at 7 µM, stronger effect = lower value; double positive events: measured here: CD8+/vesicle+ event percentage
[2] = target: Integrin beta-1 (Homo sapiens) + Integrin alpha-4 (Homo sapiens) (UniProt P13612+P05556); experiment: alpha4beta1 integrin LIBS antibody binding reduction – U937 cells, HUTS-21 mAb, flow cytometry, validation set, VLA-4 allosteric modulator project, pilot screen (AID 2674;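 active means inhibition above 50%, about 3 SD of the validation set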;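 further: antibody binding induced by the VLA-4 ligand LDV present at three times its Kd; 0% = LDV ligand with antibody and no compound and 100% = antibody without LDV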); conditions: HUTS-21 LIBS mAb binding, at 6.7 µM, stronger effect = higher value, binding induced by LDV ligand
Sequence of Integrin beta-1 (Homo sapiens) + Integrin alpha-4 (Homo sapiens) (P05556 whole entry, looked up): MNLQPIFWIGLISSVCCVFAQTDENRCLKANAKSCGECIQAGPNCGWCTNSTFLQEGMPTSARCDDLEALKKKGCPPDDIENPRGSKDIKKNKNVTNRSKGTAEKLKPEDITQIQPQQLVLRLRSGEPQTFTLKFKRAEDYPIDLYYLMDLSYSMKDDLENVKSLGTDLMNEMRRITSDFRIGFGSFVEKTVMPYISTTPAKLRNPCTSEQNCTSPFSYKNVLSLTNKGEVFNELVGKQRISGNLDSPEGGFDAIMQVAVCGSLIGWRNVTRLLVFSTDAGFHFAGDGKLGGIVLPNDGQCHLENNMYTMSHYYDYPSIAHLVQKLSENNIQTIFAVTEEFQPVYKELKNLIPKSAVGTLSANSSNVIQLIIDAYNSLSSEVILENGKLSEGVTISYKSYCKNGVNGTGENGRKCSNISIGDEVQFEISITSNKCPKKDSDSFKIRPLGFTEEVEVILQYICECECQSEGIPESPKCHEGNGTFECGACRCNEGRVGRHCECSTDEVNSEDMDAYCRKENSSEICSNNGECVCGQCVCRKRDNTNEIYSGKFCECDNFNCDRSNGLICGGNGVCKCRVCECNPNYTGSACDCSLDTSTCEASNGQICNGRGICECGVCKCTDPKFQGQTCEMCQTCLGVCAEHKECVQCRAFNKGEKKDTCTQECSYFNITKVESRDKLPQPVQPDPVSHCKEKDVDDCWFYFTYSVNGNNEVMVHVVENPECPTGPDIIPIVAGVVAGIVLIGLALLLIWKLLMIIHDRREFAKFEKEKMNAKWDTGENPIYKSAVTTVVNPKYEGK
Sequence of Integrin beta-1 (Homo sapiens) + Integrin alpha-4 (Homo sapiens) (P13612 whole entry, looked up): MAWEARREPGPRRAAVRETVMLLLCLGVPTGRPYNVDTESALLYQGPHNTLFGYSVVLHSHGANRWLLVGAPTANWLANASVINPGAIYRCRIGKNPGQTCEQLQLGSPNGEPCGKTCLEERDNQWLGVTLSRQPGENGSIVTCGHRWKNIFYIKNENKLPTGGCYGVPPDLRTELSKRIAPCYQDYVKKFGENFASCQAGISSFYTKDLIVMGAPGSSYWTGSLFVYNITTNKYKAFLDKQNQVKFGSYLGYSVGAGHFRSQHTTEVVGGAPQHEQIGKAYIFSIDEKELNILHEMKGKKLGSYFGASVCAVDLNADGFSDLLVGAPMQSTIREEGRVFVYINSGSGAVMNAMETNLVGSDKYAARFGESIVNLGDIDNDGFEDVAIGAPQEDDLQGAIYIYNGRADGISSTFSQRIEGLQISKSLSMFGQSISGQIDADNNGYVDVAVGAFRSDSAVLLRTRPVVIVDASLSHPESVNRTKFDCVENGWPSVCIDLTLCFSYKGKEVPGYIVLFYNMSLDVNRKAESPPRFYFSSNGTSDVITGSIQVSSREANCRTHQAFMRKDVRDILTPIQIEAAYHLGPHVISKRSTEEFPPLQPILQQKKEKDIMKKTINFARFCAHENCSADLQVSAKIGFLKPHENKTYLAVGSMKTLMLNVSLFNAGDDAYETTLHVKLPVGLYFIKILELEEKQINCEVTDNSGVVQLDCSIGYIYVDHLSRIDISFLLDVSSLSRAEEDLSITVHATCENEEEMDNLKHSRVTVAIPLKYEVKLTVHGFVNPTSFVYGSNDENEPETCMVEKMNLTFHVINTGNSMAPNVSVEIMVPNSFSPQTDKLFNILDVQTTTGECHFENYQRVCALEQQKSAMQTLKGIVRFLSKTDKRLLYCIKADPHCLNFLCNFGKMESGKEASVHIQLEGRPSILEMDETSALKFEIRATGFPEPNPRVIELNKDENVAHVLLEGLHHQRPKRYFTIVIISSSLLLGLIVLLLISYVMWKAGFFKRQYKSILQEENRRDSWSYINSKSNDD

[3] = calorie-restriction mimetic ROS inhibitors, yeast – validation compound set, pilot screen (AID 2706;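 active means superoxide response below 65% of plate, a cut near 3 SD across the whole screen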;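 further: yeast exposed to compound for one week at 30 degrees C before staining; 100% = mean of all compound wells on the same plate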); conditions: S. cerevisiae aging, superoxide DHE fluorescence; at 10 µM, stronger effect = lower value
[4] = target: Beta-adrenergic receptor kinase 1 (Homo sapiens) (UniProt P25098); experiment: GRK2 binders displacing RNA aptamer, biochemical, validation, human GRK2, bead flow cytometry (AID 488806;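 active means aptamer binding inhibition above 30%, about 3 SD of noise from non-fluorescent compounds; inactive means inhibition at or below 30%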); conditions: bead-bound GRK2, FAM-aptamer displacement, at 10 µM, stronger effect = higher value
Sequence of Beta-adrenergic receptor kinase 1 (Homo sapiens) (P25098 whole entry, looked up): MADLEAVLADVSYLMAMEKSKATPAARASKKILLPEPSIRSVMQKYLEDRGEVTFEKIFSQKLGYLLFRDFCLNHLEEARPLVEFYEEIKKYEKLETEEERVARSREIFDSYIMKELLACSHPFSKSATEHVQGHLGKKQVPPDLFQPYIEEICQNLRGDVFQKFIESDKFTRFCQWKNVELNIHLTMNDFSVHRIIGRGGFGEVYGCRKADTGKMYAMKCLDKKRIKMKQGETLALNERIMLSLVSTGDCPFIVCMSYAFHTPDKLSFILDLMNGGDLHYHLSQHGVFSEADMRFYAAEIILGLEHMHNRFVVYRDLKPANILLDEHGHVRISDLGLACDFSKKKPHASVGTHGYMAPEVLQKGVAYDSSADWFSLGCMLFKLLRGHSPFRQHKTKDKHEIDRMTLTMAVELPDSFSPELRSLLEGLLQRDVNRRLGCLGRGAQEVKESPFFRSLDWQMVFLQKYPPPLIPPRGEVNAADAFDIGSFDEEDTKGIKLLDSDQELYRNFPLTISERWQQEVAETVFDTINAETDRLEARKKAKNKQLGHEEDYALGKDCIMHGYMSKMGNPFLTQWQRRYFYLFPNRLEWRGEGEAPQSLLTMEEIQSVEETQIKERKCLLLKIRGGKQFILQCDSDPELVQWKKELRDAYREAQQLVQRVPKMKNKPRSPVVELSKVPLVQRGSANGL

[5] = target: Beta-2 adrenergic receptor (Homo sapiens) (UniProt P07550); experiment: agonist-induced loss of surface beta2AR – cell-based, FAP fluorogen, flow cytometry, validation set, pilot screen (AID 504459;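 active means percent response above 42, roughly 3 SD of non-fluorescent test compounds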;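 further: agonist-driven loss of surface beta2AR via internalization measured by FAP dye flow cytometry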); conditions: Am2.2-beta2AR cells, at 10 µM, stronger effect = higher value
Sequence of Beta-2 adrenergic receptor (Homo sapiens) (P07550 whole entry, looked up): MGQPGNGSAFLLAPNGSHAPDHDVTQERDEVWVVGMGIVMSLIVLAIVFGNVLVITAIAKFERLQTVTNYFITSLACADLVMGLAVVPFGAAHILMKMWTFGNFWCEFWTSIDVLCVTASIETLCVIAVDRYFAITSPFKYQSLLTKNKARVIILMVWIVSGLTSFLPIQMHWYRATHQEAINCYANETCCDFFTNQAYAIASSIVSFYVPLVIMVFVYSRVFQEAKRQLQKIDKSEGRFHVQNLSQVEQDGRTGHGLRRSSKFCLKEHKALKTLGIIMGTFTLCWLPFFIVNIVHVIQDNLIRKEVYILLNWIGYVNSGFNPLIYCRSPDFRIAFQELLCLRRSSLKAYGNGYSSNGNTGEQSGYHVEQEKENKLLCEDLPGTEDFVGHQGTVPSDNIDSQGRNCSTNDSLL

[6] = target: AP-2 complex subunit beta (Homo sapiens) (UniProt P63010); experiment: beta-arrestin/AP2 interaction blockers – biochemical, validation set, GST-AP2 beads, flow cytometry, pilot screen (AID 504541;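 active means inhibition above 54%, about 3 SD of non-fluorescent compounds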;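 further: AP2 carries R879A mutation and is captured from E. coli lysate; bead-bound FITC arrestin peptide fluorescence measuring arrestin peptide binding to AP2; 0% = DMSO wells and 100% = excess unlabeled arrestin peptide control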); conditions: FITC arrestin peptide, at 10 µM, stronger effect = higher value, AP2 beta2 appendage fragment, R879A mutant
Sequence of AP-2 complex subunit beta (Homo sapiens) (P63010 whole entry, looked up, the tested form may be a part, one chain of several): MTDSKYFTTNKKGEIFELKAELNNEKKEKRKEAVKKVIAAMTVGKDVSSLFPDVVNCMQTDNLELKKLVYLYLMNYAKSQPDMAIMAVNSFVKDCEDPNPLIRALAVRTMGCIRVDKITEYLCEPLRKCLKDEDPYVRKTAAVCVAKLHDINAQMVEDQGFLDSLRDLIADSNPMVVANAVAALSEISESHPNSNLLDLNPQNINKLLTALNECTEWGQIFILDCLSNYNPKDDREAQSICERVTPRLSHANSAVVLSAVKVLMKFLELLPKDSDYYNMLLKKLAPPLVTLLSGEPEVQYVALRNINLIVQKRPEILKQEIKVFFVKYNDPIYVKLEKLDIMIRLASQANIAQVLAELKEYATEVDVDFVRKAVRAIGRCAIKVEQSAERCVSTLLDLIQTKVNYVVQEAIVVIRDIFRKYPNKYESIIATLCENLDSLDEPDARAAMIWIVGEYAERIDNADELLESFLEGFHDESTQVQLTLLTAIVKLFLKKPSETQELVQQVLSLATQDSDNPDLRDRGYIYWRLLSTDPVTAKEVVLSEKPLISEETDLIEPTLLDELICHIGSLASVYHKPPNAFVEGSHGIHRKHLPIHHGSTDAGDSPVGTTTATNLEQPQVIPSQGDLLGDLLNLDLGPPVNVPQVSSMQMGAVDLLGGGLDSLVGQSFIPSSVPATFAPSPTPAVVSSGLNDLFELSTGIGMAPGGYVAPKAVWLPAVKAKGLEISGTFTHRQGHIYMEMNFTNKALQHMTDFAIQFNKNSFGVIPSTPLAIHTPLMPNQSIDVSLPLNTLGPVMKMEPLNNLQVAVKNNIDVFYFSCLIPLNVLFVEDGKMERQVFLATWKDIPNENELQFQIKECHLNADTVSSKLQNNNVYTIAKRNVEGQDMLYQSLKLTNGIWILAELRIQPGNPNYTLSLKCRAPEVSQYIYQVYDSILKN

[7] = cytosolic pH regulators acting via V-ATPase – S. cerevisiae, pHLuorin, HTS validation (AID 504600); conditions: V-ATPase proton transport, at 10 µM, stronger effect = higher value;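 further: plate controls were DMSO for no effect and reference compound for full effect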
[8] = tested on: anti-desmoglein-3 scFv antibody binding to human DSG3; experiment: blockers of pathogenic pemphigus antibody–desmoglein-3 binding – biochemical, validation compound set, bead-based, flow cytometry, pilot screen (AID 588368;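 active means binding below the plate cutoff, the plate median minus 3 SD, with a reading above zero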;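 further: signal is the median channel fluorescence of bead-bound GFP antibody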); conditions: Protein G beads, DSG3-Fc, scFv-GFP binding, at 10 µM, stronger effect = lower value
[9] = Nile Red efflux blockade in pump-expressing yeast – validation compound set, multiplex, phenotypic, pilot screen (AID 588506;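 active means efflux inhibition above 0.42, the validation set average plus 4 SD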;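 further: Nile Red retained in cells so higher fluorescence means more efflux inhibition; 0 = negative control wells and 1 = enniatin B 25 µM full block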); conditions: S. cerevisiae pump-expressing triplex, Nile Red efflux flow cytometry; at 10 µM; stronger effect = higher value; the pumps come from Candida albicans
[10] = target: ATP-binding cassette sub-family B member 6 (Homo sapiens) (UniProt Q9NP58); experiment: blockers of ABCB6-driven porphyrin uptake – K562-ABCB6 cells, flow cytometry, validation set, pilot screen (AID 588550;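 active means inhibition above the screen-wide mean plus 3 SD, about 51%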;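 further: 0% = DMSO wells and 100% = benzethonium chloride 70 µM positive control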); conditions: K562-ABCB6 porphyrin accumulation, 1 h, at 10 µM, stronger effect = higher value
Sequence of ATP-binding cassette sub-family B member 6 (Homo sapiens) (Q9NP58 whole entry, looked up): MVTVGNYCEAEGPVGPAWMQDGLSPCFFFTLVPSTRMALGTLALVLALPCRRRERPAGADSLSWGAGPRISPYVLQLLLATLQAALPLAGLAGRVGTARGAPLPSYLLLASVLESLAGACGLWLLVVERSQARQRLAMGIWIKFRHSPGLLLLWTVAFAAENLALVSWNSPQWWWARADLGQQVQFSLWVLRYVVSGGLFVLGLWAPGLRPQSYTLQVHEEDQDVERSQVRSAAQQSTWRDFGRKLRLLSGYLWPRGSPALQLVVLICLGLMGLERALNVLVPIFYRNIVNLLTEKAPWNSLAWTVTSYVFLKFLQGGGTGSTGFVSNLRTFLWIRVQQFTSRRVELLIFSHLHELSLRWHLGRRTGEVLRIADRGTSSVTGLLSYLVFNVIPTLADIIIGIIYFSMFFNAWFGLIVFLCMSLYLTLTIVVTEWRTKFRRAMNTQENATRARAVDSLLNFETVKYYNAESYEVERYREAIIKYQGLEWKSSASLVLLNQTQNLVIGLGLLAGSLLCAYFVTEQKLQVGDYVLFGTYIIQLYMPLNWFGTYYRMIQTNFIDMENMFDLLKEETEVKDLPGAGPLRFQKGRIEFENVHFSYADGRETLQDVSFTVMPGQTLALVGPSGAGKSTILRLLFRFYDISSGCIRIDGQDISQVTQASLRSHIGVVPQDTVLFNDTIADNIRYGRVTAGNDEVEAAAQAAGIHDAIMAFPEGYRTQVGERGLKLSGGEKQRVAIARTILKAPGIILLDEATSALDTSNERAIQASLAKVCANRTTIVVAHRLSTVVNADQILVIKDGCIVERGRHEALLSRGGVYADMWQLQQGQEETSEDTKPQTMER

[11] = AML differentiation inducers, ER-HoxA9 marrow cells – cell-based, GFP/MAC1 double positive, flow cytometry, validation set, primary screen (AID 588685;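 active means differentiation response of at least 50%, scaled between solvent and reference control, from cells with both markers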;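 further: compound exposure lasts four days before antibody staining and flow analysis; 0% = DMSO wells and 100% = 5 µM fulvestrant positive control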); conditions: stronger effect = higher value, normalized: vehicle 0, fulvestrant 100

| SMILES | double positive events [1] [%] | vesicle binding response [1] | inhibition [2] | superoxide response (% of plate) [3] | aptamer binding inhibition [4] | response [5] | inhibition [6] | response [7] | binding (% of control) [8] | efflux inhibition (fraction of control) [9] | inhibition [10] | differentiation response [11] |
| --- | --- | --- | --- | --- | --- | --- | --- | --- | --- | --- | --- | --- |
| Cc1cccc(N2C(=O)C3C(c4ccccc4)OC4(C(=O)c5ccccc5C4=O)C3C2=O)c1 (centres undefined) | 56.8 | 143% (inactive) | -5.89% (inactive) | 110% (inactive) | 3% (inactive) | 1.5% (inactive) | 6.34% (inactive) | -0.37% (inactive) | 104% (inactive) | 0.33 (inactive) | 5% (inactive) | -12% (inactive) |
| CC(=O)/C=C/c1ccc(C)o1 | 62.2 | 175% (inactive) | 5.03% (inactive) | 95.6% (inactive) | -4% (inactive) | 14.7% (inactive) | 15.9% (inactive) | 0.22% (inactive) | 102% (inactive) | 0.51 (active) | 3% (inactive) | 28% (inactive) |
| COc1ccc(C(=O)Nc2ccc(OC)c([N+](=O)[O-])c2)cc1Br | 59 | 113% (inactive) | 4.27% (inactive) | 92.1% (inactive) | -1% (inactive) | 8.89% (inactive) | 7.87% (inactive) | 4.22% (inactive) | 83.4% (inactive) | -0.175 (inactive) | 2% (inactive) | -10.4% (inactive) |
| O=c1oc2c(CN3CCN(CCO)CC3)c(O)ccc2cc1-c1ccccn1 | 62.7 | 150% (inactive) | -14.9% (inactive) | 88.3% (inactive) | -1% (inactive) | 59.8% (active) | -9.17% (inactive) | 5.97% (inactive) | 109% (inactive) | -0.06 (inactive) | 15% (inactive) | 10.6% (inactive) |
| COc1ccc2cc[nH]c2c1 | 67.5 | 407% (inactive) | -5.38% (inactive) | 104% (inactive) | 2% (inactive) | -20.2% (inactive) | -3.08% (inactive) | 0.61% (inactive) | 103% (inactive) | 0 (inactive) | 5% (inactive) | -10.9% (inactive) |
| O=C(NCc1ccccc1Cl)NC(=O)c1ccccc1 | 62 | 221% (inactive) | 6.46% (inactive) | 115% (inactive) | 4% (inactive) | 0.79% (inactive) | 8.1% (inactive) | -5.42% (inactive) | 98.7% (inactive) | 0.19 (inactive) | 7% (inactive) | 1.64% (inactive) |
| CC(C)OC(=O)CC1C(=O)NCCN1C(=S)NC(=O)c1ccccc1Cl (centres undefined) | 57.9 | 115% (inactive) | -5.11% (inactive) | 94.8% (inactive) | 1% (inactive) | 11.7% (inactive) | 7.65% (inactive) | -6.29% (inactive) | 111% (inactive) | 0 (inactive) | -197% (inactive) | -10.4% (inactive) |
| COc1ccc2c(c1OC)C(=O)NC(C)=C(C(=O)OC(C)(C)C)C2O (centres undefined) | 62.8 | 192% (inactive) | 5.03% (inactive) | 97.2% (inactive) | 4% (inactive) | 7.52% (inactive) | -5.16% (inactive) | 1.16% (inactive) | 103% (inactive) | 0.01 (inactive) | 7% (inactive) | 56.8% (active) |
| Nc1cccc2nc3ccccc3cc12 | 60.9 | 235% (inactive) | 9.1% (inactive) | 113% (inactive) | 3% (inactive) | 2.19% (inactive) | 2.41% (inactive) | -17.4% (inactive) | 102% (inactive) | -0.04 (inactive) | 2% (inactive) | -6.96% (inactive) |
| COc1ccccc1C(CC(=O)Nc1ccccc1C)c1ccc(OC(C)C)cc1 (centres undefined) | 63.5 | 263% (inactive) | 9.95% (inactive) | 92.7% (inactive) | 4% (inactive) | -15% (inactive) | -4.43% (inactive) | -5.65% (inactive) | 105% (inactive) | 0.54 (active) | 0% (inactive) | -1.05% (inactive) |
| COc1cc2c(cc1O)CCN(C(=O)c1ccco1)C2C (centres undefined) | 59.4 | 242% (inactive) | 5.03% (inactive) | 98.4% (inactive) | -1% (inactive) | 0.24% (inactive) | 14.6% (inactive) | 0.13% (inactive) | 97.4% (inactive) | 0.22 (inactive) | 4% (inactive) | 8.8% (inactive) |
| COc1ccc(CCNC(=O)c2c(O)c3c([nH]c2=O)CCCC3)cc1 | 62.2 | 180% (inactive) | 3.14% (inactive) | 124% (inactive) | -6% (inactive) | -28.9% (inactive) | -16.3% (inactive) | 9.51% (inactive) | 30.9% (active) | 0 (inactive) | 1% (inactive) | -0.06% (inactive) |
